The text below walks through data of PubChem BioAssay AID493035 (The Scripps Research Institute Molecular Screening Center, 2011).

In all, about 2,000 compounds went through this assay and about 45 (2%) were called active. Only a selection was taken, and actives are over-represented in it overall. A number with no mark means an inactive call.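 The calls were made as follows: active = inhibition above the mean of all tested compounds plus 3 SD (cut at about 49% in these data); inactive = the rest.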

Sequence of Perilipin-5 (Homo sapiens) + 1-acylglycerol-3-phosphate O-acyltransferase ABHD5 (Homo sapiens) (Q00G26 whole entry, looked up): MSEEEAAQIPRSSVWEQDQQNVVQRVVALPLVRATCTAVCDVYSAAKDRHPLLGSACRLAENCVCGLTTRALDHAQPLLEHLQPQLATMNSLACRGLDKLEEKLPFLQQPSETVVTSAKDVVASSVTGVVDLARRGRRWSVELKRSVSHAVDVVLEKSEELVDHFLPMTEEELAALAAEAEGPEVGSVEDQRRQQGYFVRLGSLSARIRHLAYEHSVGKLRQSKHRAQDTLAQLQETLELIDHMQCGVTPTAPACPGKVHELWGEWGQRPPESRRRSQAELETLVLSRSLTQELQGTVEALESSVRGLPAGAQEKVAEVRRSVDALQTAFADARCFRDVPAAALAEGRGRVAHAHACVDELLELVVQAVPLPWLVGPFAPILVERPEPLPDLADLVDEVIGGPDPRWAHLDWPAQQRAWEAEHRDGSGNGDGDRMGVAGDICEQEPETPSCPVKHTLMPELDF
Sequence of Perilipin-5 (Homo sapiens) + 1-acylglycerol-3-phosphate O-acyltransferase ABHD5 (Homo sapiens) (Q8WTS1 whole entry, looked up): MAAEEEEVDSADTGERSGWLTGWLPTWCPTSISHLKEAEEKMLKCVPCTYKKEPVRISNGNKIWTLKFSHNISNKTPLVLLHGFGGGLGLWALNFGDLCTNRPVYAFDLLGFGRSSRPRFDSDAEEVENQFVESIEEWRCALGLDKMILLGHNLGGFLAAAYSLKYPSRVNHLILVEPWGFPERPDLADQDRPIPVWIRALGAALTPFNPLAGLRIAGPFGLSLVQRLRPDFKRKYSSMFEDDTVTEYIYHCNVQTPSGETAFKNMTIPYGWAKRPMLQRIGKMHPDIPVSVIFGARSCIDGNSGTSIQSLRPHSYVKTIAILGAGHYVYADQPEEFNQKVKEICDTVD

This assay concerns the target Perilipin-5 (Homo sapiens) + 1-acylglycerol-3-phosphate O-acyltransferase ABHD5 (Homo sapiens) (UniProt Q00G26+Q8WTS1). The assay is described as follows: ABHD5-PLIN5 interaction inhibitors, pilot screen, cell lysate, split luciferase complementation, luminescence, NIH validation set (AID 493035).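 Also: 0% = DMSO only wells while the 100% control is not stated.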 The following applies: split G. princeps luciferase complementation, lysates, 4 h; at 7.9 µM, stronger effect = higher value.
For orientation: inhibition means the change of the read-out against control, counted positive when it falls. In the case of `COc1ccc(NC(=O)C2C(=O)N(CCO)C3(C)CC2c2ccccc2O3)cc1` (stereo not given), the inhibition was -8.28%. `N/C(=N\OC(=O)CCCOc1ccc(Cl)cc1Cl)c1ccccn1`: the inhibition is -4.4%. For the compound `O=C(CCCN1C(=O)/C(=C\c2cccs2)SC1=S)Nc1ccccn1`, the inhibition is -1.47%. As for `COc1ccc(C(=O)Nc2nc3ccccc3c(=O)[nH]2)cc1`, the inhibition was 0.27%. Turning to `CC1(C)c2ccccc2N2CC(=O)N(CC(N)=O)C21C` (stereo not given), the inhibition is 4.9%. For `CC1(C)C2CCC1(C(=O)O)c1nc3ccccc3nc12` (stereo not given), the inhibition was -0.64%. Regarding `COc1ccccc1C(=O)Nc1cc2cc(Br)ccc2oc1=O`, the inhibition was -7.35%.

Turning to `COC(=O)C1=C(C)N(Cc2ccco2)C(=O)/C1=C\c1ccc([N+](=O)[O-])cc1`, the inhibition was 84.5% (active). Take `O=C(CN1C(=O)/C(=C/c2cccc(Br)c2)SC1=S)Nc1cccnc1`: the inhibition is 52% (active). Next, `COc1ccccc1/C=C/C(=O)OCCN1CCOCC1`: -8.59%; `Cc1cc(=O)c2c(O)c(O)ccc2o1`: -3.3%; `CCc1c(C)c2ccc(OCC(=O)OC(C)C)c(C)c2oc1=O`: -3.95%.

With `CS(=O)(=O)Oc1ccc2c(c1)O/C(=C\C=C\c1ccccc1)C2=O`, the inhibition is 53.5% (active). Consider `COc1ccc(NC(=O)CC2C(=O)N(C)C(=S)N2Cc2ccncc2)cc1` (stereo not given), for which the inhibition was -3.37%. Turning to `O=C(/C=C/c1ccccc1)/C=C/c1ccccc1`, the inhibition is 92.3% (active). Take `COc1ccc(OC(C)C(=O)Nc2ccccc2F)cc1` (stereo not given): the inhibition was 2.02%. On to `C=CCn1c(SCC(=O)NC2CCCCC2)nc2ccccc2c1=O`, for which the inhibition is -1.42%. With `CC(C)N1C(=O)/C(=C\c2nc3ccccc3c(=O)[nH]2)c2ccccc21`, the inhibition was 64.9% (active). The figure for `c1cc(-c2ccncc2)ccn1` is -3.86%; for `Cc1ccc(-c2nnc(-c3ccc4c(c3)OCO4)o2)cc1` it is -9.18%; for `CCCC(CCC)C(=O)OC1C[C@H]2CC[C@@H](C1)[N+]2(C)C` (stereo not given in full) it is -9.28%. For the compound `O=C(O)c1cc(-c2ccccc2)nc2ccccc12`, the inhibition was -2.12%. In the case of `O=C(/C=C/Sc1ccccc1)c1ccccc1`, the inhibition was 85.6% (active). Turning to `COc1ccc(CNCCC(c2ccc(F)cc2)c2ccc(OC(C)C)cc2)cc1OC` (stereo not given), the inhibition is -5.38%. Take `COc1ccc2c(c1)C=CC1(O2)N(CCO)c2ccccc2C1(C)C` (stereo not given): the inhibition is 50.9% (active). Consider `CCCCC/C=C\C[C@H](O)/C=C/c1cccc(C[C@H](O)CCCCO)n1`, for which the inhibition is 62.8% (active). On to `CC(C)CN1CCN(Cc2ccc(C#CC(C)(C)O)cc2)CC1CCO` (stereo not given), for which the inhibition is 1.45%. Regarding `COc1cccc2c(=O)c(C/C=C(/C)Cl)c(C)[nH]c12`, the inhibition is -0.4%. Turning to `COC(=O)[C@@H](N)CS`, the inhibition was 78.9% (active). On to `COc1cc2c(cc1OC)/C(=C/c1ccc(Cl)cc1)C(=O)OC2`, for which the inhibition is 33.3%. In the case of `COCCCN1C(=O)/C(=C\c2cccs2)C(C(=O)OC)=C1C`, the inhibition is 0.91%. For the compound `CCOC(=O)C(=O)N1CCN(c2ccccc2OC)CC1`, the inhibition is -5.55%. On to `C/C(=N/N1CCN(Cc2cccc3ccccc23)CC1)c1cccnc1`, for which the inhibition was -8.01%. Consider `Cc1ccc(N2C(=O)c3ccccc3C2=O)cc1C`, for which the inhibition was -3.44%.

On to `COc1ccc(/C=C2\CCc3ccccc3C2=O)c(OC)c1OC`, for which the inhibition is -7.62%. The figure for `O=C1CCCN1C(=O)CCC(=O)N1CCCC1=O` is 4.49%; for `CCOc1cc2c(cc1OCC)C(c1ccccc1)N(c1ccc(C(=O)O)cc1)C(=O)C2` (stereo not given) it is 5.15%. As for `O=C(O)CCn1c(=S)n(CCC(=O)O)c2ccccc21`, the inhibition is 8.91%. The figure for `Cc1ccc2[nH]c3c(=O)n(CCCN4CCN(C)CC4)cnc3c2c1` is -5.12%; for `CCS(=O)(=O)Nc1cc(OC)c(OC)cc1Cc1nccc2cc(OC)c(OC)cc12` it is -5.76%. Turning to `COc1ccc(O)c(C2=Nc3ccccc3N=C(c3ccccc3)C2)c1`, the inhibition is -11.4%.

In the case of `C=CCOc1ccc(C(=O)CC)cc1OC`, the inhibition is -3.26%. For `COc1ccc(N2CCN(C(=S)NCc3ccccc3)CC2)cc1`, the inhibition is 10.2%. For `O=C1ON=C(c2ccc(Cl)cc2)/C1=C/c1ccc(O)cc1`, the inhibition was 70.2% (active).

On to `c1ccc(Cn2ncc3c(Nc4ccccc4)ncnc32)cc1`, for which the inhibition was -6.21%. With `O=C1CCCN1CCCn1cnc2c([nH]c3ccc(F)cc32)c1=O`, the inhibition is 1.78%.

On to `O=C(O)CCSCCC(=O)O`, for which the inhibition was 2.26%. As to `Cc1ccc(S(=O)(=O)N2CCC(C(=O)N[C@@H](C)C(=O)NC3CCS(=O)(=O)C3)CC2)cc1` (stereo not given in full), the inhibition was -6.13%. The figure for `CNc1nc(N(C)C)nc(N(C)C)n1` is -0.61%; for `CC(C)=CCC(C)(C)/C=N/NC(N)=O` it is -11.2%.

Turning to `O=C(O)C1Cc2ccccc2CN1S(=O)(=O)c1ccccc1` (stereo not given), the inhibition was 3.15%.

For `O=C1C2C3C=CC(C4CC34)C2C(=O)N1/N=C/c1ccc(-c2ccc([N+](=O)[O-])cc2)o1` (stereo not given), the inhibition was -2%. For `COc1ccccc1C(CC(=O)Nc1ccccc1C)c1ccc(OC(C)C)cc1` (stereo not given), the inhibition was 1.65%. As to `CC(C)C12CN3CC(C(C)C)(CN(C1)C3c1ccccc1O)C2=O` (stereo not given), the inhibition is 0.76%. In the case of `NC(N)=N/N=C/c1ccc(OS(=O)(=O)c2ccccc2)cc1`, the inhibition is -1.57%. With `O=C1N[C@@H](Cc2cnc[nH]2)C(=O)N2CCC[C@@H]12`, the inhibition is -13.3%. For the compound `CC1(C)CC(NC(=O)C23CCC(C)(C(=O)C2=O)C3(C)C)CC(C)(C)N1` (stereo not given), the inhibition is -7.41%. As for `COc1cc2c3c(c1)C(C)CC(C)(C)N3C(=O)C2=O` (stereo not given), the inhibition is 3.84%. The figure for `CC(C)(C)N1NC2(CCCCC2)NC1=S` is 6.12%. As to `CCOC(=O)C(Cc1cc(C(C)=O)ccc1OC(C)C)C(=O)OCC`, the inhibition is -3.49%. On to `COc1c(C=O)c(CCN(C)C(=O)c2ccc(F)cc2)cc2c1OCO2`, for which the inhibition is 3.02%. Take `COC(=O)C1=C(C)NC(C)=C([N+](=O)[O-])C1c1ccccc1C(F)(F)F` (stereo not given): the inhibition is -2.75%. With `O=C(c1ccccc1F)c1cc2c(cc1[N+](=O)[O-])OCCO2`, the inhibition is 2.64%. For `CC(=O)N[C@@H](CS)C(=O)O`, the inhibition was -2.08%. `CC(C)Cc1cc(C(=O)N2CCC(N3CCC(C(=O)N4CCCC4)CC3)CC2)n[nH]1`: the inhibition is -3.07%. With `COc1ccc(-c2nc(NC(C)=O)sc2-c2ccc(OC)cc2)cc1`, the inhibition was 2.96%. `O=C(O)CCCCCN1C(=O)C(=O)/C(=C(/O)c2ccccc2)C1c1ccccc1` (stereo not given): the inhibition was -14.1%. As for `O=C(/C=C/c1ccccc1)c1ccccc1`, the inhibition was 69.7% (active).

Consider `COc1ccccc1-c1ccc(/C=C2/C=C(CC(C)C)OC2=O)o1`, for which the inhibition is 7.79%. Next, `CCN1/C(=C/C=C/C=C/c2sc3ccccc3[n+]2CC)Sc2ccccc21`: 70.5% (active). The figure for `Cn1c(=O)c(C(=O)NCCO)c(O)c2ccccc21` is -4.23%; for `O=C(NCc1ccc(N2CCCC2=O)cc1)c1ccc(F)cc1` it is 7.2%.

On to `COc1ccc(-c2nnc(-c3cc4c(ccc5ccccc54)oc3=O)o2)cc1`, for which the inhibition was 5.2%.

With `CC12CCC(C(=O)N3CCCCC3)([C@H](Br)C1=O)C2(C)C` (stereo not given in full), the inhibition was -4.77%.

Regarding `O=C(CCCN1C(=O)/C(=C\c2cccc(Br)c2)SC1=S)Nc1cccnc1`, the inhibition was 28.1%.

With `O=C(NC(=S)Nc1ccc(N2CCN(C(=O)c3ccccc3)CC2)cc1)c1cccs1`, the inhibition was 11.4%. As for `Cc1ccc(S(=O)(=O)Nc2ccc(S(=O)(=O)Nc3cc(C)nc(C)n3)cc2)cc1`, the inhibition was 4.03%. On to `N#C/C(=C\c1ccc(O)c(O)c1)C(=O)NCCCc1ccccc1`, for which the inhibition is 28.2%. On to `CCOC(=O)C(=Cc1ccccc1OC)C(=O)OCC`, for which the inhibition was 47.9% (active). The figure for `CCCOc1ccc(-c2cc(C(=O)NCC3CCCO3)c3ccccc3n2)cc1` (stereo not given) is -0.81%; for `COc1cc(C(=O)Nc2cccc(-c3nnc(-c4ccco4)o3)c2)ccc1OC(C)=O` it is -3.44%; for `CC/C(=C1/C(=O)CC(C)(C)C(C(=O)OC)C1=O)N1CCCC1` (stereo not given) it is 6.45%. Regarding `Nc1cccc(C(=O)O)c1`, the inhibition was -4.68%. Regarding `O=C1c2ccccc2C2(c3ccccc3)NCCN12` (stereo not given), the inhibition is 0.12%.

Take `COc1ccc(Cc2noc(CN(C)CCN3CCc4ccccc4C3)n2)cc1OC`: the inhibition is -5.39%. The figure for `c1coc(-c2nnc3n2C2(CCCC2)Cc2ccccc2-3)c1` is -2.54%. Next, `Cc1ccc(C2=NOC(=O)/C2=C\C=C\c2ccccc2)cc1`: 94.4% (active); `COc1ccc2oc(=O)c(C(=O)N3CCN(c4ccccc4)CC3)cc2c1`: 9.11%. Turning to `N/C(=N\OC(=O)/C=C/c1ccccc1)c1ccc(Br)cc1`, the inhibition was -11.8%. Turning to `Cn1c(=O)[nH]c(=O)c2c1nc(NCc1ccco1)n2CCCc1ccccc1`, the inhibition was -10%. With `COc1ccc(NC(=O)C2CSC3c4ccccc4C(=O)N23)cc1` (stereo not given), the inhibition is 4.85%. With `COc1ccc(C)cc1S(=O)(=O)Nc1ccc(F)cc1`, the inhibition was 0.68%. Consider `COc1ccc(/C=C2\CCn3c2nc2cc(C(=O)O)ccc2c3=O)cc1OC`, for which the inhibition is -3.54%. In the case of `CCOC(=O)C1=C(C)N[C@@]2(O)c3ccccc3C(=O)[C@@]12O`, the inhibition was 10.3%. With `COc1ccc(C2=CC(=O)C=CC2=O)cc1`, the inhibition is 69.1% (active). In the case of `O=C(Nc1cccc(C(=O)O)c1)/C(=C\c1ccccc1)NC(=O)c1ccccc1`, the inhibition is -2.05%.

With `COc1cccc(/C=C/C(=O)c2c(O)cc(C)oc2=O)c1O`, the inhibition is 44.4%. Next, `CC(CN1c2ccccc2Sc2ccccc21)N(C)C` (stereo not given): -12.2%. For `COc1ccc(O)c(C(=O)/C=C/c2cc3ccccc3o2)c1`, the inhibition was 73.2% (active). For `CC(C)(C)C(=O)N1CCCC1C(=O)O` (stereo not given), the inhibition is -7.48%.
